Compounds with a hit are over-represented: about 2.3% of the library has one in this group of screens.
CHRM1 antagonist: human CHRM1 antagonism; P11229; CHO-K1 hM1, Fluo-8 calcium fluorescence, ACh EC80 antagonist; inhibition, % at 3 µM; actives 1.3% (n = 360,000); AID 588852;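 active = percent inhibition above its own plate's cutoff, namely the mean of that plate's compound wells plus 3 SD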;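 also: peak over basal fluorescence ratio during 140 s after agonist addition; 0% = ACh EC80 plus DMSO and 100% = DMSO alone without agonist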
Target sequence (P11229 whole entry, looked up): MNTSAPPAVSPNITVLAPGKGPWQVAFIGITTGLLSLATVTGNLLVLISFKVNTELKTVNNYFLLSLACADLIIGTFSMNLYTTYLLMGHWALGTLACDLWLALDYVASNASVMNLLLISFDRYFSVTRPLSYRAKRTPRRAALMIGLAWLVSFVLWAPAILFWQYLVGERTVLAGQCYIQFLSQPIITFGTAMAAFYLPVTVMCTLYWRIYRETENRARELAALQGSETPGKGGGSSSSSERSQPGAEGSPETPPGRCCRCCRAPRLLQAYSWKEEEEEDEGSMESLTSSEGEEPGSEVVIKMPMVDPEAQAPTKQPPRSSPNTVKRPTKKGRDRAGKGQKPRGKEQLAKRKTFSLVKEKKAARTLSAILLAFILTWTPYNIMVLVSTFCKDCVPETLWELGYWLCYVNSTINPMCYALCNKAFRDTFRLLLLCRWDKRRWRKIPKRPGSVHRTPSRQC
CHRM1 agonist: human M1 muscarinic receptor agonism | CHO-K1 hM1, Fluo-8 calcium fluorescence, agonist mode; 0% DMSO, 100% acetylcholine EC100 | activation, % at 3 µM | actives 0.33% (n = 360,000) | P11229;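 active = activation above the run's mean compound activation plus 3 SD, cut at about 16% in these data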;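 also: peak over basal fluorescence ratio within a 140 s kinetic read after compound addition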
M1 ag parental: M1 agonist counterscreen hit in parental CHO-K1 cells; Fluo-8 calcium fluorescence; scaled to maximal ATP response, vehicle zero; activation, % at 3 µM; actives 0.48% (n = 360,000); AID 602248; in the data active = activation above about 15%;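 also: untransfected CHO-K1 host cells lacking M1 receptor as counterscreen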
M1 PAM parental: counter-screen for M1 PAMs: effect in parental CHO-K1 cells. ATP EC20, Fluo-8 calcium fluorescence; 0% at ATP EC20, 100% at ATP max. activation, % at 3 µM. actives 0.02% (n = 360,000). AID 602247;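 active = activation above the run cutoff, the mean activation of all test compounds plus 3 SD, cut at about 40% in these data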;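 also: peak over basal fluorescence ratio in a 140 s read after ATP addition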
CHO-K1 Ca antag: nonselective inhibitor or artifact in parental CHO-K1 cells | AID 602250 | actives 0.6% (n = 360,000) | inhibition, % at 3 µM | ATP-induced calcium, Fluo-8 fluorescence;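 active = inhibition above a per-plate cutoff, the plate's mean sample inhibition plus 3 SD, cut at about 24% in these data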;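 also: 0% = DMSO plus EC80 ATP and 100% = DMSO alone without ATP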
M1 PAM: positive allosteric modulators of human M1 muscarinic receptor; P11229; CHO-K1 hM1, Fluo-8 calcium fluorescence, ACh EC20; 0% = ACh EC20, 100% = maximal ACh; activation, % at 3 µM; actives 0.088% (n = 360,000); in the data active = activation above about 19%, passing the limit was not always enough
Starred values were filed as active, the others as inactive.

Results for COc1ccc(/C=C2/CSC/C(=C/c3ccc(OC)c(OC)c3)C2=O)cc1OC ?
CHRM1 antagonist: 13; CHRM1 agonist: 0; M1 ag parental: 5; M1 PAM parental: -20; CHO-K1 Ca antag: -5; M1 PAM: -8

How did COc1ccc(CS(=O)c2nc(C)cc(C)c2S(C)(=O)=O)cc1 (configuration not stated) do in these assays?
CHRM1 antagonist: 6; CHRM1 agonist: -5; M1 ag parental: 0; M1 PAM parental: -4; CHO-K1 Ca antag: 3; M1 PAM: -7

Results for COc1ccc(CNC(=O)COC(=O)c2cc3ccccc3o2)cc1 ?
CHRM1 antagonist: 29*; CHRM1 agonist: -2; M1 ag parental: 0; M1 PAM parental: -20; CHO-K1 Ca antag: 21; M1 PAM: -13

What do the screens show for `O=C1CC(=C(c2ccccc2)c2ccccc2)C(=O)N1CCCCN1CCN(c2ccccc2)CC1`?
CHRM1 antagonist: 73*; CHRM1 agonist: -5; M1 ag parental: 0; M1 PAM parental: 15; CHO-K1 Ca antag: -13; M1 PAM: -22

Results for CC1CCC(NC(=O)CC(NC(N)=O)c2ccccc2Cl)CC1 (configuration not stated) ?
CHRM1 antagonist: -13; CHRM1 agonist: -5; M1 ag parental: 2; M1 PAM parental: 8; CHO-K1 Ca antag: -17; M1 PAM: 6

Results for C(=C\c1ccccc1)/CN1CCN(C(c2ccccc2)c2nnnn2-c2ccc3c(c2)OCCO3)CC1 (configuration not stated) ?
CHRM1 antagonist: 95*; CHRM1 agonist: -7; M1 ag parental: 1; M1 PAM parental: 6; CHO-K1 Ca antag: -22; M1 PAM: -25

How did N#Cc1ccc(C(=O)CSc2n[nH]c(=O)n2-c2cccnc2)cc1 do in these assays?
CHRM1 antagonist: -7; CHRM1 agonist: 1; M1 ag parental: 0; M1 PAM parental: 13; CHO-K1 Ca antag: -8; M1 PAM: 12

How did Cc1ccc(S(=O)(=O)N2C(=O)CCC2C(=O)O/N=C(\N)c2ccccc2)cc1 (configuration not stated) do in these assays?
CHRM1 antagonist: -9; CHRM1 agonist: 18*; M1 ag parental: 1; M1 PAM parental: 10; CHO-K1 Ca antag: -5; M1 PAM: 19

How did COCC1CCCCN1C(=O)c1cc(COc2ccc3ncccc3c2)on1 (configuration not stated) do in these assays?
CHRM1 antagonist: 55*; CHRM1 agonist: 6; M1 ag parental: 20*; M1 PAM parental: -24; CHO-K1 Ca antag: 33*; M1 PAM: -16

What do the screens show for `CC12CN3CC(C)(CN(C1)C3c1ccccc1)C2O` (configuration not stated)?
CHRM1 antagonist: -3; CHRM1 agonist: -1; M1 ag parental: 0; M1 PAM parental: 10; CHO-K1 Ca antag: -4; M1 PAM: 6

What do the screens show for `CC(C)c1ccc(OCC(=O)Nc2ccc(S(=O)(=O)Nc3ccccn3)cc2)cc1`?
CHRM1 antagonist: -4; CHRM1 agonist: 24*; M1 ag parental: 5; M1 PAM parental: 13; CHO-K1 Ca antag: -20; M1 PAM: 5

Results for O=c1oc(-c2ccccc2NS(=O)(=O)c2ccccc2)nc2ccccc12 ?
CHRM1 antagonist: 3; CHRM1 agonist: -4; M1 ag parental: 1; M1 PAM parental: -6; CHO-K1 Ca antag: 29*; M1 PAM: -1

Results for COc1cccc(N(C(=O)c2ccco2)C(C(=O)NC2CCCC2)c2cccnc2)c1 (configuration not stated) ?
CHRM1 antagonist: 15; CHRM1 agonist: 0; M1 ag parental: 0; M1 PAM parental: -7; CHO-K1 Ca antag: 24*; M1 PAM: -3

What do the screens show for `COC(=O)CCC(C)C1CCC2C3C(OC(C)=O)CC4CC(O)CCC4(C)C3CC(O)C12C` (configuration not stated)?
CHRM1 antagonist: -8; CHRM1 agonist: 1; M1 ag parental: 2; M1 PAM parental: 8; CHO-K1 Ca antag: -8; M1 PAM: 4

How did Cn1c(=S)c2[nH]c(SCCN3CCCC3)nc2n(C)c1=O do in these assays?
CHRM1 antagonist: -22; CHRM1 agonist: -2; M1 ag parental: 0; M1 PAM parental: 13; CHO-K1 Ca antag: -8; M1 PAM: 21

What do the screens show for `COC(=O)c1cccc(NC(=S)Nc2ccc(Cl)c(Cl)c2)c1`?
CHRM1 antagonist: 14; CHRM1 agonist: 5; M1 ag parental: 8; M1 PAM parental: -18; CHO-K1 Ca antag: 26*; M1 PAM: -6

Results for CC(C)Oc1cccc(C(=O)C2CCCN(Cc3cnc(N4CCCC4)s3)C2)c1 (configuration not stated) ?
CHRM1 antagonist: 2; CHRM1 agonist: -14; M1 ag parental: 3; M1 PAM parental: 19; CHO-K1 Ca antag: -1; M1 PAM: -12

What do the screens show for `CN(C(=O)CN1C(=O)S/C(=C\c2ccccc2Cl)C1=O)C1CCS(=O)(=O)C1` (configuration not stated)?
CHRM1 antagonist: -2; CHRM1 agonist: -11; M1 ag parental: 1; M1 PAM parental: 20; CHO-K1 Ca antag: 28*; M1 PAM: 4

How did CCOC(=O)c1ccc(NC(=O)N2CCN(c3ccccn3)CC2)cc1 do in these assays?
CHRM1 antagonist: 0; CHRM1 agonist: -3; M1 ag parental: 2; M1 PAM parental: -5; CHO-K1 Ca antag: 12; M1 PAM: 8

How did Cc1n[nH]c2ccc([N+](=O)[O-])cc2c1=O do in these assays?
CHRM1 antagonist: 7; CHRM1 agonist: -3; M1 ag parental: 0; M1 PAM parental: -4; CHO-K1 Ca antag: -1; M1 PAM: -1

What do the screens show for `CC(C)Cn1c(SCC(=O)N2CCN(S(=O)(=O)c3ccccc3)CC2)nc2ccccc21`?
CHRM1 antagonist: 30*; CHRM1 agonist: -6; M1 ag parental: 3; M1 PAM parental: 17; CHO-K1 Ca antag: -1; M1 PAM: -21

What do the screens show for `Cc1ccc(OC(F)F)c(NC(=O)Nc2cccc(C(F)(F)F)c2)c1`?
CHRM1 antagonist: 28*; CHRM1 agonist: -5; M1 ag parental: 7; M1 PAM parental: -3; CHO-K1 Ca antag: 6; M1 PAM: -22

How did O=C(COc1ccc(Cl)cc1Cl)NC(=O)NC1CCCC1 do in these assays?
CHRM1 antagonist: 2; CHRM1 agonist: -7; M1 ag parental: 0; M1 PAM parental: -25; CHO-K1 Ca antag: 14; M1 PAM: -10

How did O=C(c1ccc2c(c1)OCO2)N1CCN(S(=O)(=O)c2ccc(Cl)cc2)CC1 do in these assays?
CHRM1 antagonist: 0; CHRM1 agonist: -10; M1 ag parental: 4; M1 PAM parental: 12; CHO-K1 Ca antag: -16; M1 PAM: 0

How did CCOC(=O)C1CCCN(C(=S)Nc2ccc(F)cc2)C1 (configuration not stated) do in these assays?
CHRM1 antagonist: 69*; CHRM1 agonist: 79*; M1 ag parental: 0; M1 PAM parental: 21; CHO-K1 Ca antag: -7; M1 PAM: -24

What do the screens show for `COCCN(CC(=O)Nc1cccc(C)c1C)C(=O)c1cc(-c2cccs2)nn1-c1ccccc1`?
CHRM1 antagonist: 18; CHRM1 agonist: -3; M1 ag parental: 4; M1 PAM parental: -20; CHO-K1 Ca antag: 2; M1 PAM: -11

What do the screens show for `COc1ccc2c(C)cc3n[nH]c(=S)n3c2c1`?
CHRM1 antagonist: -11; CHRM1 agonist: -4; M1 ag parental: -1; M1 PAM parental: 14; CHO-K1 Ca antag: -7; M1 PAM: 7

High-throughput results from PubChem BioAssay.
